# Reference: PubChem BioAssay (NCATS)
# Records with an inconclusive call do not appear. Entries that show only a call come without a potency. Unmarked numbers belong to inactive results. The source made the active and inactive calls. Unless noted, calls follow the shape of the dose curve; as a rule, active = well fitted curve in the direction sought with a large enough effect; inconclusive = small, poorly fitted or top-dose-only effect, or another doubt; inactive = no such curve, though single readings can be large; an effect the other way counts as inactive or inconclusive.
# How the values were obtained:
# [1] = qHTS for Inhibitors of Plasmodium falciparum (GB4) proliferation (AID 504315); also: nearly all actives have a fitted effect of over 50% in size; also: potency is read from the fitted curve at half-maximal effect
# Summary of the method: (§1)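 Erythrocytes infected with P. falciparum line (0.3% parasitemia, 2.5% hematocrit final) incubated with compounds 72 h at 37 °C, 5% CO2; SYBR Green lysis buffer added, fluorescence read next day. Normalized to 0.29 uM artemisinin and DMSO.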
# [2] = qHTS for Inhibitors of Plasmodium falciparum (CP250) proliferation (AID 504320)
# Summary of the method: as §1
# [3] = target: Atrial natriuretic peptide receptor 1 (Homo sapiens) (UniProt P16066); experiment: Natriuretic polypeptide receptor (hNpr1) antagonism - Pilot CMLD screen (AID 1347052; calls by dose curve;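 also: cGMP level read as GloSensor luciferase luminescence after agonist stimulation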; also: potency is read from the fitted curve at half-maximal effect)
# Sequence of Atrial natriuretic peptide receptor 1 (Homo sapiens) (P16066 whole entry, looked up): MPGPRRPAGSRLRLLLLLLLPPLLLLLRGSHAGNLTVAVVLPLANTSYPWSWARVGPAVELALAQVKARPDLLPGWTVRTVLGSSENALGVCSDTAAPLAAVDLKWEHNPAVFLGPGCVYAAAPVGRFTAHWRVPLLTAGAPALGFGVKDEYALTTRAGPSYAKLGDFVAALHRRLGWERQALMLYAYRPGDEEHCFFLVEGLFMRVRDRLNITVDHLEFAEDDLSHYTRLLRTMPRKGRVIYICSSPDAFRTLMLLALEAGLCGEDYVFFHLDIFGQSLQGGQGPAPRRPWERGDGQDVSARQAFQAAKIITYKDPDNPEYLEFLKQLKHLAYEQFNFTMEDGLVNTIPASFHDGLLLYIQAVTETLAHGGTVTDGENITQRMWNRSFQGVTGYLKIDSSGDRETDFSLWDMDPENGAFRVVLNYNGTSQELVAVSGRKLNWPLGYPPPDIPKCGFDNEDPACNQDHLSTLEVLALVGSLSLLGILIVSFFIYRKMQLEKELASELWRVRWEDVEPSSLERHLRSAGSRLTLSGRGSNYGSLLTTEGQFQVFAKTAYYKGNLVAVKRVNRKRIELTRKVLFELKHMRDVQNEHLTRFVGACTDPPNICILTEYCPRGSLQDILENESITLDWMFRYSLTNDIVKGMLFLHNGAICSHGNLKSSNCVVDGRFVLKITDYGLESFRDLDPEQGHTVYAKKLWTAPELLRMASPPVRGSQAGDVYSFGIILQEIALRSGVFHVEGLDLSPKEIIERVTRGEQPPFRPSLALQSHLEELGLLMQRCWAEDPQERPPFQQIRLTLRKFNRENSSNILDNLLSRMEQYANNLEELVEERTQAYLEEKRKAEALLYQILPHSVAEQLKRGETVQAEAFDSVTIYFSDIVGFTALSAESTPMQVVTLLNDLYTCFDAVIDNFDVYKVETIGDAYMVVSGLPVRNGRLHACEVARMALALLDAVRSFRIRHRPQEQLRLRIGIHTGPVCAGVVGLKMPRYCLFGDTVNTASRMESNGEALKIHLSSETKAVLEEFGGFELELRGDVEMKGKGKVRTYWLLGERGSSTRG
# [4] = qHTS for Inhibitors of Plasmodium falciparum (7G8) proliferation (AID 504316); also: nearly all actives have a fitted effect of over 65% in size; also: potency is read from the fitted curve at half-maximal effect
# Summary of the method: as §1
# [5] = qHTS for Inhibitors of Plasmodium falciparum (HB3) proliferation (AID 504318); also: nearly all actives have a fitted effect of over 60% in size; also: potency is read from the fitted curve at half-maximal effect
# Summary of the method: as §1
smiles,measurement,setting,value
COc1cc(CCN2C(=O)NC(c3cccc(C(F)(F)F)c3)C(C(C)=O)=C2C)cc(OC)c1OC (stereo not drawn),Potency,[1],inactive
same,Potency,[2],inactive
same,Potency,[3],inactive
CC1=C[C@@H](COCc2ccccc2)O[C@@]2(C1)C(=O)N(CC1CC1)c1ccccc12,Potency,[1],inactive
same,Potency,[2],inactive
same,Potency,[3],inactive
COC(=O)[C@@H]1CC23C(=NC(c4ccc([N+](=O)[O-])cc4)=C(C(F)(F)F)[C@@H]2N(C)c2ccccc23)N1C(C)=O (stereo partly drawn),Potency,[1],inactive
same,Potency,[2],inactive
same,Potency,[3],inactive
CC=Cc1cc2ccccc2c2c(C(=O)OC)c(C(=O)OC)c(C(=O)OC(C)(C)C)n12,Potency,[1],inactive
same,Potency,[2],inactive
same,Potency,[3],inactive
CCCCCCCc1cc2ccc(F)cc2c2c(C(=O)OC)c(C(=O)OC)c(C(=O)OC)n12,Potency,[4],inactive
same,Potency,[3],inactive
C#CCCOC(=O)N1C2=NC3=C(C(=O)N(Cc4ccc5c(c4)OCO5)C3=O)C3N(C)c4ccccc4[C@]23C[C@H]1CO (stereo partly drawn),Potency,[1],inactive
same,Potency,[2],inactive
same,Potency,[3],inactive
COc1ccc([C@]23Cc4ccccc4[C@H](O2)c2c(cc(C)n(Cc4ccccc4)c2=O)O3)cc1,Potency,[1],2.13 µM (active)
same,Potency,[2],inactive
same,Potency,[3],inactive
CC(=O)OC[C@H]1O[C@H](CCON=C(C)CCN2CCc3nc(-c4ccccc4)c(-c4ccccc4)cc3C2)C=C[C@H]1OC(C)=O,Potency,[4],1.51 µM (active)
same,Potency,[3],inactive
COc1ccc2c(c1)O[C@@H](c1ccc3c(c1)OCO3)[C@H](OC(=O)NCCOc1ccccc1)C2=O,Potency,[1],inactive
same,Potency,[2],inactive
same,Potency,[3],inactive
C=C(C[C@@]1(C(=O)OC)C=C[C@@H](C)[C@H](c2ccccc2Br)N1C(=O)C(F)(F)F)c1ccccc1,Potency,[4],1.9 µM (active)
same,Potency,[3],inactive
CC1(C)CC(=O)C2=C(C1)O[C@@]1(CCCCN3C(=O)c4ccccc4C3=O)Cc3ccccc3[C@H]2O1,Potency,[4],1.51 µM (active)
same,Potency,[3],inactive
C=CCN1C(=O)CC[C@@]23C1=NC(C(=O)OC)=C(C(=O)OC)[C@@H]2N(CC#CC)c1ccccc13,Potency,[1],inactive
same,Potency,[2],inactive
same,Potency,[3],inactive
CCc1cc2c(nc1CC)CCN(CCC(C)=NOCC[C@@H]1C=C[C@H](OC(C)=O)[C@@H](COC(C)=O)O1)C2,Potency,[1],inactive
same,Potency,[2],inactive
same,Potency,[3],inactive
Cc1cc2c(nc1C)CCCCN2C[C@H](C)ON=C1[C@H]2CCn3c(=O)n(-c4ccccc4)c(=O)n3[C@@H]2[C@H](O)[C@@H]2O[C@H]12,Potency,[1],inactive
same,Potency,[2],inactive
same,Potency,[3],inactive
Cc1cc2c(c(=O)n1Cc1ccccc1)[C@H]1O[C@](CCCCN3C(=O)c4ccccc4C3=O)(Cc3cc(C#N)ccc31)O2,Potency,[1],inactive
same,Potency,[2],inactive
same,Potency,[3],inactive
C=C(C(=O)C(C)(C)O)C(O)c1ccc([N+](=O)[O-])cc1 (stereo not drawn),Potency,[1],inactive
same,Potency,[2],inactive
same,Potency,[3],inactive
CC12C=C(C=Cc3ccc(F)cc3)C(C)(C1)C(c1ccc(F)cc1)CC2=O (stereo not drawn),Potency,[1],inactive
same,Potency,[2],inactive
same,Potency,[3],inactive
CC1=C[C@]2(O[C@H](COc3ccccc3)C1)C(=O)N(C)c1ccccc12,Potency,[1],inactive
same,Potency,[2],inactive
same,outcome,[3],inactive
CC(C)=CCCC(C)=CCON=C1C[C@@H](O)[C@@H](O)[C@@H]2[C@H]3C(=O)N(Cc4ccccc4)C(=O)[C@@H]3CC[C@@H]12,Potency,[1],inactive
same,Potency,[2],inactive
same,Potency,[3],inactive
CC12C=C(C=Cc3ccc(Br)cc3)C(C)(C1)[C@H](c1ccc(Br)cc1)CC2=O (stereo partly drawn),Potency,[4],1.69 µM (active)
same,Potency,[3],inactive
COc1ccc(O[C@H]2C=C[C@@H](c3ccccc3)O[C@H]2COC(=O)CCC(C)=NO[C@H](C)CN2CCCc3nc(C)c(C)cc32)cc1,Potency,[4],1.9 µM (active)
same,Potency,[3],inactive
COC(=O)C1=C(C)N(Cc2ccccc2)C(=NCC2CC2)NC1c1cccc(C(F)(F)F)c1 (stereo not drawn),Potency,[4],inactive
same,Potency,[3],inactive
COC(=O)C1=C(C)N(CCc2cc(OC)c(OC)c(OC)c2)C(=O)NC1c1ccc(Br)cc1 (stereo not drawn),Potency,[1],inactive
same,Potency,[2],inactive
same,Potency,[3],inactive
C=CCN=C1NC(CCc2ccccc2)C(C(=O)OC)=C(C)N1CC (stereo not drawn),Potency,[4],inactive
same,Potency,[3],inactive
COc1ccc(O[C@H]2C=C[C@@H](c3ccccc3)O[C@H]2COC(=O)CCC(C)=NO[C@H](C)c2cn([C@@H]3COC[C@@H]3O)nn2)cc1,Potency,[1],inactive
same,Potency,[2],inactive
same,Potency,[3],inactive
COC1=C(C(=O)c2ccccc2)C(=O)[C@@]2(CC=C(C)C)CC(C#N)C[C@@]1(CC=C(C)C)C2=O (stereo partly drawn),Potency,[1],inactive
same,Potency,[2],inactive
same,Potency,[3],inactive
COCc1cc2cc3c(cc2c2c(C(=O)OC)c(C(=O)OC)c(C(=O)OC(C)(C)C)n12)OCO3,Potency,[4],1.51 µM (active)
same,Potency,[3],3.35 µM (active)
COc1cc([C@@H](NC(=O)C(F)(F)F)C2CCCCC=C2c2ccccc2)cc(OC)c1OC (stereo partly drawn),Potency,[1],inactive
same,Potency,[2],inactive
same,Potency,[3],inactive
CC1=CC[C@@H](COc2ccccc2)O[C@@]2(C1)C(=O)N(Cc1ccc(F)cc1)c1ccccc12,Potency,[1],inactive
same,Potency,[2],inactive
same,Potency,[3],inactive
C=CCN1C=C2C(=O)C(C)(OC(=O)c3ccco3)C(=O)C(C=C)=C2C=C1C1CC1 (stereo not drawn),Potency,[1],inactive
same,Potency,[2],inactive
same,Potency,[3],inactive
COc1ccc2c(c1)O[C@@H](c1cccc(C(F)(F)F)c1)[C@H](OC(=O)Nc1cc(OC)c(OC)c(OC)c1)C2=O,Potency,[1],inactive
same,Potency,[2],inactive
same,Potency,[3],inactive
CC#CCN1c2ccccc2[C@]23CCC(=O)N(Cc4ccco4)C2=NC(C(=O)OC)=C(C(=O)OC)[C@H]13,Potency,[4],1.69 µM (active)
same,Potency,[3],inactive
Oc1ccc2c(c1-c1c(O)c(Br)cc3c1CCCC3)CCCC2,Potency,[1],inactive
same,Potency,[2],inactive
same,Potency,[3],inactive
COc1ccc2c(c1)O[C@@H](c1ccc3c(c1)OCO3)[C@H](OC(=O)Nc1cc(OC)c(OC)c(OC)c1)C2=O,Potency,[4],1.69 µM (active)
same,Potency,[2],inactive
same,Potency,[3],inactive
COC(=O)CC=C1c2ccccc2OC[C@@H](OC)[C@H]1C,Potency,[4],inactive
same,Potency,[5],inactive
same,Potency,[3],inactive
COC(=O)c1ccc(CN2C(=O)[C@@]3(CC(C)=CC[C@@H](C)O3)c3ccccc32)cc1,Potency,[4],inactive
same,Potency,[5],inactive
same,Potency,[2],inactive
same,Potency,[3],inactive
C=C(C)C(=O)C=CC=Cc1ccccc1,Potency,[4],inactive
same,Potency,[5],inactive
same,Potency,[2],inactive
same,Potency,[3],inactive
C[C@H]1C=CCC(=O)N[C@@H](c2ccccc2)[C@@H](C)C=CCC(=O)N[C@@H]1c1ccccc1,Potency,[4],0.426 µM (active)
same,Potency,[5],1.51 µM (active)
same,Potency,[2],inactive
same,Potency,[3],inactive
COC(=O)C1=C(C)N(Cc2ccccc2)C(=NCCc2ccc([N+](=O)[O-])cc2)NC1c1cccc(F)c1 (stereo not drawn),Potency,[4],2.69 µM (active)
same,Potency,[5],inactive
same,Potency,[3],inactive
C=C(C)CO[C@H]1C=C[C@@H](c2ccccc2)O[C@H]1CO,Potency,[4],inactive
same,Potency,[5],inactive
same,Potency,[2],inactive
same,Potency,[3],inactive
C[C@@H]1CC2=CCCC2[C@]2(O1)C(=O)N(CC1CC1)c1cccc(Br)c12 (stereo partly drawn),Potency,[4],inactive
same,Potency,[5],inactive
same,Potency,[2],inactive
same,Potency,[3],inactive
CCCNC(=O)OC[C@H]1O[C@H](CCON=C(C)CCN2CCCCc3nc(C)c(C)cc32)C=C[C@H]1Oc1ccc(OC)cc1,Potency,[4],1.9 µM (active)
same,Potency,[5],2.82 µM (active)
same,Potency,[3],inactive
COC(=O)[C@@H]1CC[C@H](C)[C@@H](c2ccc(C)cc2)N1C(=O)c1ccc(C=NOC[C@H]2O[C@H](c3ccccc3)C=C[C@H]2Oc2ccc(OC)cc2)cc1,Potency,[4],inactive
same,Potency,[3],inactive
CC[C@H](C)[C@@H](NC(=O)O[C@@H]1C(=O)c2ccc(OC)cc2O[C@H]1c1ccc2c(c1)OCO2)C(=O)OC,Potency,[4],inactive
same,Potency,[5],inactive
same,Potency,[2],inactive
same,Potency,[3],inactive
O=C(N[C@H](c1cccc(Br)c1)[C@@H]1CCCC=C1c1ccccc1)C(F)(F)F,Potency,[4],inactive
same,Potency,[3],inactive
CC1=C[C@@H](COc2ccccc2)O[C@@]2(C1)C(=O)N(Cc1ccccc1)c1ccccc12,Potency,[4],0.757 µM (active)
same,Potency,[5],inactive
same,Potency,[3],inactive
COC(=O)C1=C(C)N(Cc2ccccc2)C(=S)NC1c1cccc(C(F)(F)F)c1 (stereo not drawn),Potency,[4],inactive
same,Potency,[5],inactive
same,Potency,[2],inactive
same,Potency,[3],inactive
c1ccc(C2NCCc3c2[nH]c2ccccc32)cc1 (stereo not drawn),Potency,[4],inactive
same,Potency,[5],inactive
same,Potency,[2],inactive
same,Potency,[3],inactive
CCN1C(N(C)CCc2ccc(Br)cc2)=NC(c2ccccc2)C(C(=O)OC)=C1C (stereo not drawn),Potency,[4],inactive
same,Potency,[5],inactive
same,Potency,[3],inactive
CC(C)OC(=O)[C@H](C)NC(=O)N1CCc2nc(COc3ccccc3)c3c(c2C1)CO[C@@H](C)C3,Potency,[4],1.35 µM (active)
same,Potency,[5],2.62 µM (active)
same,Potency,[3],inactive
CC1(C)CC(=O)C2=C(C1)O[C@@]1(CCCCN3C(=O)c4ccccc4C3=O)Cc3cc(C#N)ccc3[C@H]2O1,Potency,[4],1.69 µM (active)
same,Potency,[2],inactive
same,Potency,[3],inactive
CCCNC(=O)N1C2=NC(C(=O)OC)=C(C(=O)OC)[C@@H]3N(C)c4ccc(OC)cc4[C@]23C[C@H]1C(=O)OC,Potency,[4],1.69 µM (active)
same,Potency,[5],2.94 µM (active)
same,Potency,[3],inactive
COc1cc2c(cc1OC)[C@@H]1O[C@](CCCCN3C(=O)c4ccccc4C3=O)(C2)Oc2cc(C)n(Cc3ccccc3)c(=O)c21,Potency,[4],1.51 µM (active)
same,Potency,[5],1.69 µM (active)
same,Potency,[3],inactive
COC(=O)c1c(C(=O)OC)c2c3cc(OC)c(OC)cc3cc([Si](C)(C)C)n2c1C(=O)OC,Potency,[4],1.51 µM (active)
same,Potency,[5],2.13 µM (active)
same,Potency,[2],inactive
same,Potency,[3],inactive
COC(=O)C1=C(C(=O)OC)[C@@H]2N(Cc3ccccc3)c3ccccc3[C@@]23C[C@@H](CO)N(C(=O)CC(C)C)C3=N1,Potency,[4],1.69 µM (active)
same,Potency,[3],inactive
CCN1C(=NCCCCO)N[C@@H](CCc2ccccc2)[C@H](C(=O)OC)[C@H]1C,Potency,[4],inactive
same,Potency,[5],inactive
same,Potency,[2],inactive
same,Potency,[3],inactive
CCCC[C@]12Cc3cc(OC)c(OC)cc3[C@H](O1)c1c(cc(-c3ccccc3)oc1=O)O2,Potency,[4],1.51 µM (active)
same,Potency,[3],inactive
C=CCN=C1NC(c2cccc(C(F)(F)F)c2)C(C(=O)OC)=C(C)N1Cc1ccccc1 (stereo not drawn),Potency,[4],inactive
same,Potency,[5],inactive
same,Potency,[3],inactive
COC(=O)C1=C(C)N(Cc2ccccc2)C(=NCCc2ccc(O)cc2)NC1c1ccc(Br)cc1 (stereo not drawn),Potency,[4],inactive
same,Potency,[5],inactive
same,Potency,[3],inactive
